From PubChem BioAssay
Sampled rows, rich in hits. Any-hit rate of the full collection: about 2.5%.
Cruzain inh Det – cruzain (T. cruzi) inhibition with detergent; purified cruzain, Z-FR-AMC fluorescence, 0.01% Triton; Potency, µM, inactives show max response, negative = inhibition, most hits filed as inhibitors; 200,000 tested, 0.43% active; AID 1478;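 also: plate controls were neutral wells for no effect and buffer without enzyme for full effect; nearly all actives have a fitted effect of over 40% in size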
Target sequence (P25779 123-467 limits assumed): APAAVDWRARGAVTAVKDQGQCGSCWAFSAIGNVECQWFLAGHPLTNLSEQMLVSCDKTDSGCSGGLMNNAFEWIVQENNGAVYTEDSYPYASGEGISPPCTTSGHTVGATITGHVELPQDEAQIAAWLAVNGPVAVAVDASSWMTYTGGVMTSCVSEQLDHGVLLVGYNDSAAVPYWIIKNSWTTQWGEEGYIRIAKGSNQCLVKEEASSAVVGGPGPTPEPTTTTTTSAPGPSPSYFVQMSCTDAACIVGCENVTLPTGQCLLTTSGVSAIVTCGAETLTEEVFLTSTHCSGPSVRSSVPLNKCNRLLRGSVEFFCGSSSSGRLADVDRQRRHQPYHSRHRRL
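Detergent-containing run (0.01% Triton X-100) in acetate buffer pH 5.5 with 5 mM DTT: enzyme at 1.5 nM final, 15 min compound preincubation at room temperature, then 2 uM Z-FR-AMC substrate. Activity taken as 60 s fluorescence increase at 360/450 nm.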
Cruzain noTriton – blocks cruzain activity in detergent-free assay. P25779. purified cruzain, Z-FR-AMC fluorescence, no detergent. Potency, µM, inactives show max response, negative = inhibition, usual class: inhibitors. 200,000 tested, 2.3% active. AID 1476;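 also: plate controls were enzyme without inhibitor for no effect and buffer without enzyme for full effect; nearly all actives have a fitted effect of over 40% in size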
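Purified cruzain at 1.5 nM, pre-incubated 15 min with compound at room temperature in 100 mM sodium acetate pH 5.5, 5 mM DTT, 0.00005% Triton X-100. Reaction started with 2 uM Z-FR-AMC; AMC fluorescence increase over 60 s gives rate.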
Active calls of the source: *; u = inconclusive. Calls follow the shape of the dose curve; as a rule, active = well fitted curve in the direction sought with a large enough effect; inconclusive = small, poorly fitted or top-dose-only effect, or another doubt; inactive = no such curve, though single readings can be large; an effect the other way counts as inactive or inconclusive. Potency is read from the fitted curve at half-maximal effect.

SMILES	Cruzain inh Det	Cruzain noTriton
Cc1cc(/C=C(\C#N)c2nc3ccccc3[nH]2)c(C)n1C	-4%	u
Nc1nc(NCC2CCCO2)nc(Nc2ccc(F)cc2)c1[N+](=O)[O-] (centres undefined)	-6%	-13%
CCCn1ccc2c(OCC(=O)NCc3ccc(C)cc3)cccc2c1=O	-4%	-11%
Cc1ccc(C(c2nnnn2C2CCCCC2)N2CCc3ccccc32)cc1 (centres undefined)	-1%	25µM*
COc1ccc(-c2nc3cnc(N(C)C)nc3n(CCc3ccccc3)c2=O)cc1	-1%	2%
CCCCN1C(=O)/C(=C/C=C2\N(C)c3ccccc3C2(C)C)SC1=S	-2%	32µM*
CCCCn1c(=O)c2oc3ccccc3c2n(Cc2ccc(OC)cc2)c1=O	1%	-7%
CCCC12C(=O)C(C)(C(c3ccccc3)=C1c1ccccc1)C1C(=O)N(c3ccc(C)cc3)C(=O)C12 (centres undefined)	-1%	20µM*
CCOC(=O)c1cc(S(=O)(=O)Nc2ccccc2OCC)[nH]n1	2%	16%
Nc1nonc1-c1nc2ccccc2n1CC(=O)Nc1ccc(F)cc1	-2%	-5%
COc1ccc(CCNC(=O)C(=O)NCC(c2ccco2)S(=O)(=O)c2ccc(F)cc2)cc1 (centres undefined)	-1%	9%
CCc1ccccc1NC(=O)Cn1nnc(C(=O)NCc2ccccc2Cl)c1N	1%	-30%
O=C(CCCn1c(=O)c2cccn2c2cccnc21)NCc1ccccc1Br	5%	-4%
CC(C)(C)C1CCc2c(sc(NC(=O)c3cccs3)c2C(N)=O)C1 (centres undefined)	3%	13µM*
COc1ccc(S(=O)(=O)N2CCN(C)CC2)c2ccccc12	-2%	-1%
O=S(=O)(c1ccccc1)N1CCC[C@@]2(CCN(c3ccccc3)C2)C1	-6%	16µM*
CCOc1ccc(CCNC(=O)c2cnc3sc(N4CCC(C)CC4)nn3c2=O)cc1	3%	-10%
COc1ccc(CCn2c(C)cc(C(=O)CSc3nc(N)cc(=O)[nH]3)c2C)cc1	0%	25µM*
CCOc1ccccc1Nc1nc(-c2sc(NC(=O)c3cccc(Cl)c3)nc2C)cs1	0%	6.3µM*
Cc1ccc(N2C(=O)CS(=O)(=O)C23C(=O)N(C)c2ccccc23)cc1F (centres undefined)	-2%	-25%
O=C(COC(=O)c1ccccc1OCC(=O)Nc1ccc(Br)cc1)Nc1ccccc1	1%	13µM*
O=C(Nc1nc2ccc(Cl)cc2s1)c1ccc(N2CCCCC2)c([N+](=O)[O-])c1	-3%	5µM*
COc1ccc(NC(=O)CCc2c(C)nc3c(c2C)c(=O)n(C)c(=O)n3C)cc1OC	-1%	1%
O=S(=O)(N/N=C\c1cn(-c2ccccc2)nc1-c1ccccc1)c1ccccc1	-3%	u
COc1cccc(Nc2ncc3nc(-c4cccs4)c(=O)n(Cc4cccs4)c3n2)c1	2%	5µM*
SMILES	Cruzain inh Det	Cruzain noTriton
CCn1c2ccccc2c2cc(/C=N/NC(=O)c3ccccc3)ccc21	u	32µM*
Cc1ccc(NC(=O)Cn2c(=O)nc(-c3ccccc3F)c3cc(Cl)ccc32)c(Br)c1	-4%	13%
CCOc1ccc(CN2C(=O)c3ccccc3Sc3ccc(C(=O)NC)cc32)cc1	-6%	u
N=c1oc2ccccc2cc1-c1nc(-c2ccccc2)cs1	-14%	u
CC1=N/C(=C\c2ccc([N+](=O)[O-])cc2)C(=O)N1c1ccc(Br)c(C)c1	-3%	7.9µM*
COc1ccc(-c2cc(C(=O)Nc3c(Cl)cccc3Cl)no2)cc1OC	-10%	5%
O=c1cc(N2CCN(c3ccccc3F)CC2)[nH]c(=O)n1-c1ccc(Br)cc1	-1%	25µM*
CCOC(=O)CSCC(=O)N1N=C(c2cccs2)CC1c1ccc(F)cc1 (centres undefined)	-9%	7%
O=S1(=O)c2ccccc2N(Cc2ccc(Cl)cc2)c2ccccc21	-2%	21%
CCc1cccc(NC(=O)C2CCN(C(=O)c3cnn(-c4ccccc4)c3-n3cccc3)CC2)c1	-9%	u
Cc1ccc(-c2csc(-c3c(N)c(C(=O)c4ccc5c(c4)OCO5)n4ccccc34)n2)cc1	-2%	u
Cc1oc(/N=C/c2c(O)ccc3ccccc23)c(C#N)c1C	-10%	13µM*
Cc1ccc2cccc(NC(=O)C(C)(C)Oc3ccc(Br)cc3)c2n1	-2%	-19%
Cc1ccc(-n2c(=O)[nH]c3cc(C(=O)NCCc4ccccc4)ccc3c2=O)cc1	-1%	16µM*
Cc1ccc(-c2cn(-c3cccc(Cl)c3)c(S(=O)(=O)CC(=O)Nc3ccccc3F)n2)cc1	-15%	16µM*
Cc1ccc(NC(=O)Cn2c(-c3nonc3N)nc3ccccc32)cc1C	7.1µM*	4µM*
O=C(NN1CCOCC1)c1cc(-c2cccs2)nc2ccccc12	-9%	10%
COc1ccc(NC(=O)C2=C(C)Nc3c(C(=O)Nc4ccc(C)cc4)cnn3C2c2cc(OC)ccc2OC)cc1 (centres undefined)	-6%	-1%
Cc1ccc2c(c1)c1nnc(SCC(=O)N3CCN(c4ccc(F)cc4)CC3)nc1n2CC(=O)O	28µM*	7%
CCc1cc(=O)oc2c(CN3CCCC3)c(O)c(Cl)cc12	28µM*	u
N#Cc1c(NC(=O)CCC(=O)O)sc2c1CCCC2	-1%	4%
COc1cc(CNC(=O)c2ccc3c(c2)c(C)c(C)n3Cc2cccc(C)c2)cc(OC)c1OC	1%	-19%
COc1ccc(-c2cc(C(F)(F)F)nc(SCC(=O)Nc3sc4c(c3C#N)CCC4)n2)cc1	-11%	13µM*
CCOC(=O)c1c(-c2ccc(C)o2)csc1NC(=O)CSc1nnc(C)s1	-7%	u
CCS(=O)(=O)c1ncc(N(Cc2ccco2)Cc2ccccc2F)c(C(=O)Nc2cccc(Cl)c2)n1	-3%	20µM*
SMILES	Cruzain inh Det	Cruzain noTriton
O=C(CSc1nnc(-c2ccc(Cl)cc2)o1)Nc1ccc(F)cc1	-1%	18%
Cc1cccc(CS(=O)(=O)Cc2ccc(C(=O)NC(C)c3ccccc3)o2)c1 (centres undefined)	0%	13%
CC1=C(c2ccc(F)cc2)S(=O)(=O)N=C1N1CCC(C(=O)NCCc2cccc(C)c2)CC1	-2%	8%
O=C(Nc1nnc(CCS(=O)(=O)c2ccc(Br)cc2)s1)c1ccc([N+](=O)[O-])cc1	5%	5µM*
O=C(NCc1ccco1)c1cc(-c2cccs2)nc2ccccc12	-15%	-13%
COC(C)=O	8%	0%
Nc1ncc(S(=O)(=O)Nc2ccc(F)cc2F)cn1	-1%	-6%
Cc1cc(C)n(/N=C/c2cccc([N+](=O)[O-])c2)c(=O)c1	0%	-13%
CC(/C=C1\N=C(SCc2ccccc2Cl)SC1=O)=C\c1ccccc1	-5%	25µM*
COc1ccccc1NC(=O)N1CC=C(c2c[nH]c3ccccc23)CC1	-9%	-7%
O=c1c(=O)n(-c2ccc(F)c(F)c2)ccn1Cc1ccc(F)cc1Cl	-1%	1%
COc1ccc(S(=O)(=O)N2CCC(c3nc4ccccc4s3)CC2)cc1OC	5%	1%
O=C(Nc1ccc(Cl)c(Cl)c1)c1cc(S(=O)(=O)N2CCN(c3cccc(Cl)c3)CC2)ccc1F	1%	3.2µM*
